About 83,000 compounds went through this panel and 20% of them were active in at least one assay; those are over-represented in the sample as a whole.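 For each line, cells grew in 96-well plates with the test compound present at a single concentration for 48 hours.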 Active and inactive are the calls of the source. How the source made its calls: active means growth percent below 10; inactive means the rest.
System: HL-60(TB) leukemia
Test: NCI-60 one-dose screen, 48 h (100 = growth as untreated, 0 = no growth, -100 = all killed)
Conditions: 10 µM unless noted

SMILES	growth
N/C(=N\C(N)=N\c1nc2ccccc2s1)c1cnccn1	0.412% (active)
CCCCn1c(-c2ccc(O)cc2)cn2c3c(=O)[nH]c(=O)n(C)c3nc12	48.9% (inactive)
CCn1cc(/C=C2\Oc3cc(OCC#N)ccc3C2=O)c2cc(OC)ccc21	-31% (active)
O=S(=O)(NCCCNc1nccc(-c2c(-c3cccc(O)c3)nc3occn23)n1)c1ccc(Cl)cc1	56.1% (inactive)
CCNCc1ccccc1	101% (inactive)
CC(=O)O[C@H]1CC[C@]2(C)[C@H]3CC=C4[C@@H]5CC(C)(C)CC[C@]5(C(=O)NCCNCCNCCN)CC[C@@]4(C)[C@]3(C)CC[C@H]2C1(C)C	-42.8% (active)
COc1cc2c(Nc3ccc(S(N)(=O)=O)cc3)ncnc2c(OC)c1OC	91.5% (inactive)
CN1CCN(C(=O)[C@@]2(C)CC[C@]3(C)CC[C@]4(C)C(=CC[C@@H]5[C@@]6(C)CCC(=O)NC(C)(C)[C@@H]6CC[C@]54C)[C@@H]3C2)CC1	-35.8% (active)
CC(C)(C)c1ccc(O)c(C2CCCCC2)c1	67.4% (inactive)
COc1ccc(Cn2cc3c(c2-c2ccccc2)CC(C)(C)c2cnoc2-3)cc1	16.7% (inactive)
COc1cc(-c2c3sc(=O)[nH]c3nc3c2c(=O)[nH]n3C(C)C)cc2c1OCO2	116% (inactive)
Nc1ccc(Cl)c([N+](=O)[O-])c1	118% (inactive)
CC1=NCC2NC(=O)NC(C)=C12 (stereo not given)	109% (inactive)
O=C1CC(N2C(=O)/C(=C/C(Cl)=C\c3ccc([N+](=O)[O-])cc3)SC2=S)C(=O)N1c1ccc(O)cc1 (stereo not given)	-18.7% (active)
COc1cc(C(C)n2cc(-c3ccccc3)nn2)ccc1OC1CCCC1 (stereo not given)	53.1% (inactive)
COc1ccc(-n2c(C(O)c3ccccc3)n[nH]c2=S)cc1 (stereo not given)	119% (inactive)
O=C(/C=C/c1ccc(Cl)cc1)/C=C/c1cc2ccccc2[nH]c1=O	55.6% (inactive)
NC(=O)c1cccc(-n2ccc3cc(NC(=O)Nc4ccc(Cl)c(Cl)c4)ccc32)n1	102% (inactive)
C=CCN=C(N)SCCCCCCSC(N)=NCC=C	75.8% (inactive)
CC1=CC(=O)N(c2cccc3c(N4C(=O)C=C(C)C4=O)cccc23)C1=O	-1.53% (active)

SMILES	growth
COc1cccc(-c2nn(-c3ccccc3)cc2-c2ccnc(NCCCNS(=O)(=O)c3cccc(F)c3)c2)c1	9.51% (active)
Cc1cc(N2CCN(c3ccnc4cc(Cl)ccc34)CC2)nc(N2CCOCC2)n1	69.5% (inactive)
Clc1ccc(Nc2nnc(-c3ccc4c(c3)OCO4)o2)cc1	80.1% (inactive)
N#CCCN(CCCN1CCOCC1)CN1C(=O)c2ccccc2C1=O	83.2% (inactive)
COC(=O)C1(C(=O)OC)C2C(=O)C3C(C21)C3(C(=O)OC(C)(C)C)C(=O)OC(C)(C)C (stereo not given)	96.6% (inactive)
O=S(=O)(NCCNc1nccc(-c2c(-c3cccc(F)c3)nc3sccn23)n1)c1ccc(Br)cc1	90.5% (inactive)
CCOC(CNC(=O)c1cccc([N+](=O)[O-])c1)OCC	105% (inactive)
CCOC(=O)C1=C(C(=O)c2ccc(Br)cc2)C(c2ccc(Br)cc2)NC(=S)N1 (stereo not given)	117% (inactive)
c1ccc(-c2n[nH]c(-c3ccccn3)n2)nc1	105% (inactive)
Cc1ncc(C(=O)Nc2ccc(CN3CCN(C)CC3)c(C(F)(F)F)c2)cc1C#Cc1c(N)ncc2ccccc12	-51.1% (active)
Cc1nn(-c2ccc(Br)cc2)c2nc3[nH]c(=O)[nH]c(=O)c3nc12	120% (inactive)
Cc1[nH]c(C(=O)Nc2cccc(OC3CCNCC3)c2)c(Cl)c1Cl	54.9% (inactive)
COc1ccc(NC(=O)c2sc3nc(C)c(C(=O)CCc4cccc(OC)c4)cc3c2N)cc1	34.6% (inactive)
Fc1ccc(Cc2ccc(F)cc2)cc1	103% (inactive)
C=C1CC[C@@H]2[C@](C)(COC(C)=O)[C@H](OC(C)=O)CC[C@@]2(C)[C@@H]1CC(Nc1ccc(S(=O)(=O)NC(C)=O)cc1)C1=CCOC1=O (stereo not given in full)	-31.1% (active)
c1csc(-c2[nH]nc3c2CCc2ccccc2-3)c1	132% (inactive)
Cc1cc(N2CCCCCC2)nc(NC2CCCC(Nc3ccnc4cc(Cl)ccc34)C2)n1 (stereo not given)	-71.3% (active)
C#CCN1C(=O)/C(=c2\sc3n(c2=O)C2C(NN=3)N(CC)C(=O)N2CC)c2ccccc21 (stereo not given)	-29.4% (active)
CC1(C)OC2C(CO)OC(n3ccc(=O)[nH]c3=O)C2O1 (stereo not given)	105% (inactive)
COc1cc(/C=N/Nc2ncc(-c3cc4cc5c(cc4o3)OCO5)s2)cc(OC)c1OC	14.7% (inactive)
